Measured values taken from PubChem BioAssay (NCATS).
Results filed as inconclusive are left out. The source made the active and inactive calls. Unless noted, the call rests on the fitted dose curve. Residues, ends and D or L forms follow the SMILES beside them.

Key:
[1] = qHTS for Inhibitors of the Functional Ribonucleoprotein Complex (vRNP) of Lassa (LASV) Arenavirus: LASV Primary Screen - GLuc reporter signal (AID 1347082; calls by dose curve; tested in HEK293 reporter line; further: nearly all actives have a fitted effect of over 60% in size)
[2] = qHTS for Inhibitors of the Functional Ribonucleoprotein Complex (vRNP) of Lassa (LASV) Arenavirus: Viability assay - alamar blue signal for LASV Primary Screen (AID 1347083; calls by dose curve; tested in HEK293 reporter line; further: nearly all actives have a fitted effect of over 80% in size)
[3] = qHTS for Inhibitors of the Functional Ribonucleoprotein Complex (vRNP) of Lymphocytic Choriomeningitis Arenaviruses (LCMV): Viability assay - alamar blue signal for LCMV Primary Screen (AID 1347085; calls by dose curve; tested in HEK293 reporter line; further: nearly all actives have a fitted effect of over 80% in size)
[4] = target: Nucleoprotein (Lymphocytic choriomeningitis virus (strain Armstrong)) (UniProt P09992); test: qHTS for Inhibitors of the Functional Ribonucleoprotein Complex (vRNP) of Lymphocytic Choriomeningitis Arenaviruses (LCMV): LCMV Primary Screen - GLuc reporter signal (AID 1347086); further: nearly all actives have a fitted effect of over 70% in size
Chain of Nucleoprotein (Lymphocytic choriomeningitis virus (strain Armstrong)) (P09992 whole entry, looked up): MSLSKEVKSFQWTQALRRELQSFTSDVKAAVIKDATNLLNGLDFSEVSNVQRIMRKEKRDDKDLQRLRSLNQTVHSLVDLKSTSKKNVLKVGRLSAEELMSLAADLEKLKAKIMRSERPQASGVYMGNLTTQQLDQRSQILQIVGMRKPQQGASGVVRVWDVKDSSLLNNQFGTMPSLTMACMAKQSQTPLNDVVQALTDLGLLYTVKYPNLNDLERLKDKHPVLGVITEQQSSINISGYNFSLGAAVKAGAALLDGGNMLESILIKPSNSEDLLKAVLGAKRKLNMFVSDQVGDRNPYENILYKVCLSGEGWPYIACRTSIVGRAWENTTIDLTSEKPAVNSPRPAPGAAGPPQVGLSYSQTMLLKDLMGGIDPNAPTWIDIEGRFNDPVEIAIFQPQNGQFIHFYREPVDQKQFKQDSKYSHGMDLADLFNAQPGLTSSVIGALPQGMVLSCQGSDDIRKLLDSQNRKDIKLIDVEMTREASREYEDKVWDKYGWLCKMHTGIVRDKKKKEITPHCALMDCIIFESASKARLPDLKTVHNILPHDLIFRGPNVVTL

Measured: Potency
Further: series mostly up to about 57 µM.

CCc1cc(C(N)=S)ccn1
inactive: all assays above

Cc1ccccc1OCC(O)CO (stereo not given)
inactive: all assays above

CCN1CCN(C(=O)N[C@@H](C(=O)N[C@@H]2C(=O)N3[C@@H]2SC(C)(C)[C@H]3C(=O)O)c2ccccc2)C(=O)C1=O
inactive: all assays above

CN(C)C(=O)Oc1ccc[n+](C)c1
inactive: all assays above

C[C@]12CCC(=O)C=C1CC[C@H]1[C@@H]3CC[C@](O)(C(=O)CO)[C@@]3(C)C[C@H](O)[C@@]12F
inactive: all assays above

COCCOCC(OC)OC
inactive: all assays above

CC(C)(CO)[C@@H](O)C(=O)NCCCO
inactive: all assays above

O=C(c1ccccc1)c1ccccc1
inactive: all assays above

O=C(CCOCCOCCOCCOCCC(=O)Nc1c(I)cc(I)c(C(=O)O)c1I)Nc1c(I)cc(I)c(C(=O)O)c1I
inactive: all assays above

NS(=O)(=O)c1ccc(Cl)c(S(N)(=O)=O)c1
inactive: all assays above

C/C(=N\O)c1ccc(OCC(=O)N2CCCCC2)cc1
inactive: all assays above

CCCCOC(=O)CC(CC(=O)OCCCC)(OC(C)=O)C(=O)OCCCC
inactive: all assays above

COc1cc2c3cc1Oc1cc(ccc1O)C[C@@H]1c4c(cc(OC)c(O)c4Oc4ccc(cc4)C[C@@H]3N(C)CC2)CC[N+]1(C)C
inactive: all assays above

O=C(CCCl)NCCc1ccccc1
inactive: all assays above

COC(=O)c1cc(Cl)ccc1NS(=O)(=O)C(F)(F)F
inactive: all assays above

CCC(C(=O)NC(=O)NC(C)=O)c1ccccc1 (stereo not given)
inactive: all assays above

CC(C)Cc1ccc(CC(=O)O)cc1
inactive: all assays above

COCCOC(=O)C1=C(C)NC(C)=C(C(=O)OC(C)C)C1c1cccc([N+](=O)[O-])c1 (stereo not given)
inactive: all assays above

COC(=O)[C@H](Cc1ccccc1)NC(=O)[C@@H](N)CC(=O)O (H-Asp-Phe-OMe)
inactive: all assays above

CCC1=C(C)CN(C(=O)NCCc2ccc(S(=O)(=O)NC(=O)NC3CCC(C)CC3)cc2)C1=O (stereo not given)
inactive: all assays above

c1ccc2sc(SN3CCOCC3)nc2c1
inactive: all assays above

CC(=O)c1ccc(S(=O)(=O)NC(=O)NC2CCCCC2)cc1
inactive: all assays above

CC(CSC(=O)c1ccccc1)C(=O)N1C[C@@H](Sc2ccccc2)C[C@H]1C(=O)O (stereo not given in full)
inactive: all assays above

CCN(CC)C(=O)/C(C#N)=C/c1cc(O)c(O)c([N+](=O)[O-])c1
inactive: all assays above

CC(=O)c1ccc(O)c(C(N)=O)c1
inactive: all assays above

CCCCC(=O)OCC(=O)[C@H]1[C@H](C)C[C@H]2[C@@H]3C[C@H](F)C4=CC(=O)C=C[C@]4(C)[C@@]3(F)[C@@H](O)C[C@@]21C
inactive: all assays above

Oc1c(Br)cc(Br)c2cccnc12
inactive: all assays above

CC(C)(C)CC(C)(C)c1ccc(O)c(-n2nc3ccccc3n2)c1
inactive: all assays above

CC(=O)c1ccc(OCC(=O)N2CCCCC2)cc1
inactive: all assays above

COC(=O)c1ccc(NC(C)=O)cc1OC
inactive: all assays above

COc1cc(C)c(Cc2cnc(N)nc2N)cc1OC
inactive: all assays above

O=C(CCBr)N1CCN(C(=O)CCBr)CC1
inactive: all assays above

Cc1onc(-c2ccccc2)c1-c1ccc(S(N)(=O)=O)cc1
inactive: all assays above

COC(=O)c1ccccc1C(=O)c1ccc(OCCN2CCCCC2)cc1
inactive: all assays above

CCCCCCCCCCCCCCCC(=O)OC(C)C
inactive: all assays above
